D1 PAM: human D1 dopamine receptor positive modulation | P21728 | HEK293 TREx D1 cells, calcium flux, dopamine EC20 potentiation | potentiation, % at 10 µM | hit rate 0.036% among 360,000; in the data active = potentiation above about 30%
Target sequence (P21728 whole entry, looked up): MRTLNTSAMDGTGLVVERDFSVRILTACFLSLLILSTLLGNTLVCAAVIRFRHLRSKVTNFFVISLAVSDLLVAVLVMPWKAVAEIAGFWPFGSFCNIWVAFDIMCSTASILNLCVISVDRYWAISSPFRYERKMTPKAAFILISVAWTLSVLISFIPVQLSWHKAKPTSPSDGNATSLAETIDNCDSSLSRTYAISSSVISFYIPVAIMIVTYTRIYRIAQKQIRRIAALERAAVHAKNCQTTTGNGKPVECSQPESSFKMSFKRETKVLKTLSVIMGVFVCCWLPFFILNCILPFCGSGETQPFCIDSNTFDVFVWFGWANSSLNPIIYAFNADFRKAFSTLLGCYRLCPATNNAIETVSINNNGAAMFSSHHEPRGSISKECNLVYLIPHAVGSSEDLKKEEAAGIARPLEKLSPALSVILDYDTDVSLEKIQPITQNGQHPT
D1 antagonist: antagonists of human D1 dopamine receptor; activity change, negative = inhibition, % at 10 µM; hit rate 3.2% among 360,000; HEK293 TREx D1 cells, calcium flux, dopamine EC80; active compounds read low; P21728; AID 504652; in the data active = activity change below about -30%
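Calcium flux readout: force-coupled, inducible Hek293 Trex D1 line, cells induced overnight at 30 C with tetracycline, dye-loaded 30–90 min at RT. Antagonism scored against EC80 dopamine challenge given 180 s after compound.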
D1 agonist: activates the human D1 dopamine receptor; hit rate 1% among 360,000; HEK293 T-REx D1 cells, calcium flux, agonist mode; activation, % at 2 µM; in the data active = activation above about 30%
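Tetracycline-induced HEK293 TREx D1 cells, force-coupled to calcium signalling, were dye-loaded with a no-wash calcium kit. Compound was pin-added after a 10 s baseline. Fluorescence was read kinetically at 1 cycle/s for 180 s, with calcium rises flagged as agonism.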
D3 antag: antagonists of human D3 dopamine receptor. P35462. D3R cells, DiscoveRx beta-arrestin luminescence, antagonist mode; active compounds read low. max response, negative = inhibition, %. hit rate 2.5% among 360,000; in the data active = max response below about -50%; inconclusive = no clear call, values can overlap the other calls
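Cells expressing the human receptor were seeded at 1500 cells/well, incubated overnight at 37 degrees C in 5% CO2, then exposed to library compounds with dopamine controls for 90 minutes at 37 degrees C before luminescent detection.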
D3 ag: agonists of human D3 dopamine receptor | P35462 | D3R DiscoveRx beta-arrestin cells, luminescence, 90 min | max activation, % | hit rate 0.58% among 410,000; in the data active = max activation above about 30%
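Agonist-mode cell screen: cells plated at 1500/well and incubated overnight at 37 °C, then exposed to library compounds for 90 min at 37 °C. Detection reagent was added for 30–60 min at room temperature, and luminescence was read.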
Of the large screens only hits and unclear results are named; the others gave an inactive call; ! = not confirmed by another sample. Shown are actives, neighbours in structure and some others; about 6.1% of the full set was active somewhere.

COc1cc(NC(=O)Nc2ccccc2OC)c(OC)cc1NC(=O)CN1CCCCC1	D1 antagonist -32.3
COC(=O)c1ccc(NC(=O)CCc2c(C)nn(-c3ccc(N4CCCCC4)nn3)c2C)cc1	none (no result: D3 antag)
CCN(CC)C(=O)c1ccc(-c2ccccc2)cc1	none
Cc1ccc(CSc2nc3cccnc3n2Cc2ccc(C(=O)NC3CCCCC3)cc2)cc1	none (no result: D3 antag)
CCc1cccc(-n2c(=O)c3cccnc3n2CC(=O)Nc2c(C)cc(C)cc2C)c1	none (no result: D3 antag)
O=C(C1CCN(c2ncnc3c2nc2n3CCCCC2)CC1)N1CCN(c2ccccc2F)CC1	D3 ag 61.6!
Cc1c(Cl)cccc1NC(=O)CCn1nc(C)c2c(C)n(-c3ccccc3)nc2c1=O	none (no result: D3 antag)
Cc1ccccc1CS(=O)(=O)Cc1ccc(C(=O)NCCc2ccc(Cl)cc2)o1	none (no result: D3 antag)
O=C(CSc1nnnn1-c1ccccc1)Nc1ncc(Cc2ccccc2Cl)s1	none
O=C1Nc2ccccc2C12OCCCO2	D1 antagonist -43.7
Cc1cc(NC(=O)c2c(Cl)cnn2C)no1	D3 antag -71
COCCNC(=O)Cn1cnc([N+](=O)[O-])n1	D3 antag -70.9
CCN(CC)c1ccc(NC(=O)CN2CCN(c3nc(C)cc(C)n3)CC2)cc1	D1 antagonist -32.9
O=CN1CCCN(Cc2nc(Cc3ccccc3F)no2)CC1	none
CC(=O)c1ccc(NC(=O)CSc2nc(C3CCCC3)nc3c2c(=O)n(C)c(=O)n3C)cc1	none (no result: D3 antag)
Cn1nc(-c2ccc(C(=O)Nc3cccc(Cl)c3)cc2)c2ccccc2c1=O	D1 antagonist -37
O=[N+]([O-])c1cccc(CN2CCCCCC2)c1	D3 antag -55
Cc1cc(C(=O)OCC(=O)NCc2ccco2)c(C)n1-c1ccc(F)cc1	none
Cn1c2cc(S(C)=O)sc2c2cnn(Cc3ccccc3F)c(=O)c21 (stereo unspecified)	none (no result: D3 antag, D3 ag)
O=C(c1ccc2c3c(cccc13)CC2)C1CCCN(Cc2ccc(OCCO)cc2)C1 (stereo unspecified)	D3 antag -97
CCc1ccc2oc(C(=O)N(Cc3ccc(N(C)C)cc3)Cc3ccco3)c(C)c2c1	none (no result: D3 antag)
CCOC(=O)c1ccc(NC(=O)c2nc(S(=O)(=O)Cc3ccccc3)ncc2Cl)cc1	D1 antagonist -45, D3 antag inconclusive
Cc1nc(N2CCN(S(=O)(=O)c3ccc(Br)cc3)CC2)c2c(C)c(C)sc2n1	D3 antag -55
CC(C)(C)OC(=O)[C@H](Cc1ccccc1)NC(=O)c1[nH]cnc1C(=O)Nc1cccc(Cl)c1	D3 antag -54
COc1ccccc1NS(=O)(=O)c1ccc(C(=O)NCC(c2ccccc2OC)N(C)C)cc1 (stereo unspecified)	none
N=C1/C(=C\c2coc3ccccc3c2=O)C(=O)N=C2SC(c3ccncc3)=NN12	D1 antagonist -31, D1 agonist 256, D3 antag inconclusive
Cc1ccc(-n2ncc(C(=O)N3CCN(C4CCCCC4)CC3)c2C2CCN(C(=O)OC(C)(C)C)CC2)cc1C	none (no result: D3 antag)
COc1ccc(CCNCc2ccc(OCc3ccc(Cl)nc3)c(OC)c2)cc1OC	D1 agonist 59
Cc1c(C)n(C)c2ccc(C(=O)NCCCN3CCN(c4ccccc4F)CC3)cc12	D3 antag -82.4
O=C(Nc1ccc(Br)cc1)N1CCC(CN2CCCC2)CC1	none (no result: D3 antag)
COc1cccc(/C=C/C(=C2/C(=O)N(c3ccccc3)N=C2C)c2ccc(Br)cc2)c1OC	D1 antagonist -85
CCn1c(CNC(=O)c2ccc(OC)cc2)nnc1SCC(=O)Nc1cc(C)ccc1C	none (no result: D3 antag)
CC1=CN(S(=O)(=O)c2ccc(C)cc2)C[C@@H]2[C@H]3CC[C@H](C3)[C@H]12	D3 antag -65 (no result: D1 PAM, D1 antagonist, D1 agonist)
Cc1ccc(C(=O)NCc2ccc3c(c2)CCO3)cc1C	D1 antagonist -48
O=C(C1CCN(Cc2ccc(F)cc2)CC1)N1CCN(C/C=C/c2ccccc2)CC1	D3 antag -77
O=C(Nc1cccc(Br)c1)Oc1cccc2cccnc12	D3 antag -83 (no result: D1 PAM, D1 antagonist, D1 agonist)
CCOC(=O)N1CCc2c(sc3c2c(=O)n(Cc2ccccc2)c(=O)n3CC(=O)Nc2ccccc2F)C1	none (no result: D3 antag)
CCc1c(C)sc2c1CCN(C(=O)Nc1ccccc1Cl)C2c1ccc(OC)cc1 (stereo unspecified)	none (no result: D3 antag)
CCc1ccccc1OCc1nc2ccc(S(=O)(=O)N3CCOCC3)cc2[nH]1	D3 antag -56.2 (no result: D1 antagonist)
O=C(Nc1ccc(C(=O)Oc2ccccc2)c(O)c1)c1ccccc1	none
Cc1nc2nc(NCc3ccc(Cl)cc3)[nH]n2c(=O)c1Cc1ccccc1	none (no result: D3 antag)
CCCCC(c1nnnn1CCOC)N1CCN(C(=O)c2ccco2)CC1 (stereo unspecified)	none
CCN(CCO)C(=O)C(c1ccccc1)c1ccccc1	D1 antagonist -59
CCC1CN(C(=O)N2CCC(C(=O)NCCc3ccc(OC)cc3OC)CC2)c2cc(C)ccc2O1 (stereo unspecified)	none (no result: D3 antag)
CCOC(=O)c1sc(Nc2ccc(OCC)cc2)nc1C	none
Cc1ccc(S(=O)(=O)N(CC(=O)Nc2cccc(C(F)(F)F)c2)C(=O)N2CCN(C)CC2)cc1	D1 antagonist -38.4
Fc1ccc(N2CCN(Cc3cccn3-c3nnc(N4CCN(C5CCCCC5)CC4)s3)CC2)cc1	none (no result: D3 antag)
COc1ccc(-n2nc(C(=O)Nc3ccccc3OC)c3c4ccccc4n(C)c3c2=O)cc1Cl	none (no result: D3 antag)
COc1cccc(CNC(=O)c2cc(C)nc3c2c(C)nn3-c2ccc(C)cc2)c1	D3 ag 37 (no result: D3 antag)
O=C(NNC(=O)c1ccc2ncccc2c1)c1ccc(Cl)cc1	none
COc1ccc(-c2[nH]ncc2CN2CCN(Cc3cccs3)CC2)cc1F	D3 antag inconclusive
COc1ccc(C(=O)O)cc1S(=O)(=O)Nc1cc(C(F)(F)F)ccc1N1CCCCC1	none (no result: D1 PAM, D1 antagonist, D1 agonist)
Cc1ccc(-c2cc(C(F)F)n3ncc(C(=O)N4CCN(c5ccccn5)CC4)c3n2)cc1	none
CCCCc1ccc(NC(=O)CSc2nc3ccccc3nc2N2CCOCC2)cc1	none (no result: D3 antag)
O=C(C1CCCN(S(=O)(=O)c2cccc3nonc23)C1)N1CCC(Cc2ccccc2)CC1 (stereo unspecified)	D3 antag -53.2
CCN(CC)CCOC(=O)CCc1cccc2ccccc12	D3 antag -66
COc1cc(-c2ccc3sc(-c4ccsc4)c(C#CCO)c3c2)cc(OC)c1OC	D3 ag 50 (no result: D1 antagonist)
CCOc1ccc(N2C(=O)c3ccccc3C2=O)cc1	none
CN(CC(O)COc1ccc2ccccc2c1)C1CCCCC1 (stereo unspecified)	D1 agonist 32
O=C(NC(c1ccc(-c2ccccc2)cc1)c1cnccn1)C1CCN(CCOc2ccc(F)cc2)CC1 (stereo unspecified)	none (no result: D1 PAM, D1 antagonist, D1 agonist)
CCCNC(=O)OC[C@H]1O[C@H](CCO/N=C/C[C@@H]2C=C[C@H](OC(C)=O)[C@@H](COC(C)=O)O2)C=C[C@@H]1Oc1ccc(OC)cc1	D1 antagonist -30.3 (no result: D3 antag, D3 ag)
